# Data reported in PubChem BioAssay (NCATS).
# Results filed as inconclusive are left out. The source made the active and inactive calls. The call rests on the fitted dose curve; in most records, active means well fitted cell-killing curve with a large enough effect; inconclusive means small, poorly fitted or top-dose-only effect; inactive means flat fitted curve, though single readings scatter.
# Assay: Quantitative highthroughput screen to assess conditional lethalithy of P12 Ichikawa cells grown in RPMI1640 with untreated serum (RPMI+s) (AID 1963881); further: nearly all actives have a fitted effect of over 35% in size
# Conditions: ATP luminescence, 48 h; Potency: viability; series mostly up to 45.8 µM; viability: at the top concentration
# Source text: Assay Provider: Jason Cantor Ph.D.
# Department of Biochemistry
# University of Wisconsin-Madison, Madison, WI, USA
# Chemical screening studies have identified drug sensitivities across hundreds of cancer cell lines but most putative therapeutics fail to translate. Discovery and development of drug candidates in models that more accurately reflect nutrient levels in human blood is a major challenge. Here we performed high-throughput screens in conventional versus Human Plasma-Like Medium (HPLM) to identify compounds that were "missed" when screening using the artificial culture condition. Sets of conditional anticancer compounds spanned phases of clinical development and included non-oncology drugs were assessed. […] We also traced conditional phenotypes for several chemotherapeutics to availability of HPLM-specific metabolites and confirmed others for compounds whose reported targets are encoded by nonessential genes. Our findings establish generalizable strategies for exploiting conditional lethality in HPLM to reveal therapeutic candidates and mechanisms of action in cancer cells.
# Described herein are the results of each viability screens against three cell lines: NOMO1 (an acute myeloid leukemia cell line); P12-Ichikawa (a T-cell acute lymphoblastic leukemia); and SEM (a B-cell ALL). Each assay was screened using 3 different cell culture media: homemade human plasma-Like medium with 10% dialyzed fetal bovine serum (HPLM+ds); RPMI1640 with 10% untreated FBS and 5mM glucose (RPMI+s); and RPMI1640 with 10% dialyzed fetal bovine serum and 5 mM glucose (RPMI+ds).
# PROTOCOL TABLE (as described by Inglese J, Shamu CE and Guy RK. 2007)
# SEQUENCE No. (e.g., 1, 2, 3, etc.); […] (e.g., Cells, Incubation, Reagent, etc.); VALUE and DESCRIPTION.
# 1; Cells; 5 uL; white, solid bottom 1536-well Greiner assay plate.
# 2; Compounds; 23 nL; Kalypsis pin tool (Wako USA) equipped with a 1536-well pin head to transfer to the assay plates.
# 3; Incubation; 48 hours; 37C incubation.
# 4; Reagent; 3 uL; CellTiter Glo (Promega).
# 5; Incubation; 5 min, room temperature
# 6; Detection; Luminescence, Viewlux PerkinElmer.
# NOTES (numbers refer to Sequence numbers above)
# 1. Briefly, 5 ul of cell reagent was dispensed using a Multidrop Combi Dispenser. The NOMO1 and SEM cells were plated at 500 cells/well and the P12-Ichikawa line at 1000 cells/well.
# 2. After seeding the cells, 23 nL of MIPE 4.1 library compounds (in DMSO) were added to each plate using a Kalypsys 1536 Pintool dispenser. Bortezomib at final concentration of […] and DMSO were added to each plate as positive and negative controls respectively. For each screen, MIPE 4.1 compounds were added over an eleven-point concentration range […] in 3-fold dilutions.
# 3. Each plate was covered with a stainless steel gasketed lid to prevent evaporation and incubated for 48 hour at 37C, 95% relative humidity, and 5% CO2.
# 4-5. Three microliter CellTilter-GloTM luminescent substrate mix (Promega) reagent was added to the assay plate and incubated at room temperature for 5 min.
# 6. The luminescence signal was measured using a ViewLux (PerkinElmer) multiplate reader with a 2 second exposure time per plate. Data for each compound were normalized as percent viability such that measurements for DMSO and the empty well controls in each plate were defined as 100% and 0%, respectively.
# Potency means the concentration at half of the fitted maximal effect.
SMILES,viability,Potency
CN[C@@H]1Cc2cccc3[nH]c(=O)n(c23)C1,95.6% (inactive),
CC[C@@]1(O)C(=O)OCc2c1cc1n(c2=O)Cc2cc3ccccc3nc2-1,,0.0235 µM (active)
CC[C@H]1C=CC=CC[C@@H](C)[C@H](O)[C@@](C)(O)C(=O)[C@@H](C)[C@H](O)[C@@H](C)C(=O)[C@@H](C)[C@H](O)[C@@H](C)C=CC(=O)O[C@@H]2[C@@H](C)[C@H](CC1)O[C@]1(CC[C@H](C)[C@H](C[C@@H](C)O)O1)[C@H]2C,,16.6 µM (active)
CC(NC(C)(C)C)C(=O)c1cccc(Cl)c1 (stereo not given),86.8% (inactive),
Oc1ccc2c3c1O[C@H]1c4[nH]c5c(c4C[C@@]4(O)[C@@H](C2)N(CC2CC2)CC[C@]314)C[C@@]1(O)[C@H]2Cc3ccc(O)c4c3[C@@]1(CCN2CC1CC1)[C@H]5O4,106% (inactive),
CC(C)N[C@@H]1CCn2c(=O)[nH]c3cccc(c32)[C@@H]1O,99.6% (inactive),
C[C@]12Cc3cn[nH]c3C[C@@H]1CC[C@@H]1[C@H]2CC[C@@]2(C)[C@H]1CC[C@]2(C)O,91.6% (inactive),
C[C@]12CCC(=O)C=C1CC[C@@H]1[C@H]3CC[C@](C)(O)[C@@]3(C)CC[C@@H]12,87.9% [at 92.2 µM] (inactive),
C[C@@H]1CC[C@H]2[C@@H](C)C(=O)O[C@@H]3O[C@@]4(C)CC[C@H]1[C@]32OO4,96.6% (inactive),
COC1(CS(=O)c2ccccc2)CCN(CCc2c[nH]c3ccc(F)cc23)CC1 (stereo not given),97.8% (inactive),
CC(=CCCC1=CCC(C2=CC(=O)OC2O)OC1O)CCC1=C(C)CCCC1(C)C (stereo not given),94.4% (inactive),
COc1cc(C(=O)N2CC[C@@H](O)[C@@H](N)C2)cc2nc(-c3cc4ccccc4n3CC3CC3)n(C)c12,,1.05 µM (active)
O=[N+]([O-])c1ncc[nH]1,97.1% (inactive),
COc1cccc2c1[C@]13CCN(CC4CC4)[C@H](C2)[C@]1(OC)CCC(=O)C3,98.3% (inactive),
O=S(=O)(F)Cc1ccccc1,72.7% (inactive),
C[C@@H]1[C@H](O)[C@@H](C)C=CC=CCCC=CC=CC=CC=C[C@H](O[C@H]2O[C@@H](C)[C@H](O)[C@@H](N)[C@@H]2O)CC2O[C@](O)(C[C@@H](O)[C@H](O)CC[C@@H](O)C[C@@H](O)C[C@@H](O)CC(=O)O[C@H]1C)C[C@H](O)[C@H]2C(=O)O,96.1% (inactive),
C[C@]12CC[C@@H]3[C@@H](CCC4=CC(=O)CC[C@@H]43)[C@@H]1CC[C@@H]2OC(=O)CCc1ccccc1,105% (inactive),
Cc1ncc(OC[C@@]2(c3cccc(F)c3)C[C@H]2C(=O)Nc2ccc(F)cn2)c(C)n1,89.1% (inactive),
CCN1C[C@]2(OC(=O)c3ccccc3NC(C)=O)CC[C@H](OC)[C@@]34[C@H]5CC6[C@@H](OC)C[C@](O)(C(C[C@@H]23)[C@@H]14)[C@@]5(O)[C@@H]6OC,103% (inactive),
CCOC(=O)c1cncn1[C@H](C)c1ccccc1,107% (inactive),

SMILES,viability,Potency
CN1CCN(C(=O)O[C@H]2c3nccnc3C(=O)N2c2ccc(Cl)cn2)CC1,94.2% (inactive),
COc1ccc(C(=O)c2c(C)n(CCN3CCOCC3)c3ccccc23)cc1,97.2% (inactive),
COC(=O)[C@@H](N)CCCN=C(N)N[N+](=O)[O-],106% (inactive),
Cc1ccccc1-n1c(Cn2ncc3c(N)ncnc32)nc2cccc(C)c2c1=O,,2.64 µM (active)
O=C(Oc1ccc([N+](=O)[O-])cc1)N1CCC(C(O)(c2ccc3c(c2)OCO3)c2ccc3c(c2)OCO3)CC1,104% (inactive),
COc1ccc2c(c1)[C@]13CCCCC1C(C2)N(C)CC3 (stereo not given in full),89.5% (inactive),
CC[C@@H]1[C@@H](C)O[C@@](O)([C@@H](C)[C@H](O)[C@H](C)[C@H]2OC(=O)C=CC=C[C@@H](C)[C@@H]([C@@H](C)[C@@H](O)[C@H](C)[C@@]3(O)C[C@H](O[C@H]4C[C@H](O)[C@H](O)[C@H](C)O4)[C@H](CC)[C@@H](C)O3)OC(=O)C=CC=C[C@@H]2C)C[C@H]1O[C@H]1C[C@H](O)[C@H](O)[C@H](C)O1,,7.43 µM (active)
O=C(N[C@H]1CN2CCC1CC2)c1ccc(Cl)cc1,87.4% (inactive),
C[C@](O)(CS(=O)(=O)c1ccc(F)cc1)C(=O)Nc1ccc(C#N)c(C(F)(F)F)c1,88.7% (inactive),
CC(=Cc1csc(C)n1)[C@@H]1C[C@H]2O[C@]2(C)CCC[C@H](C)[C@@H](O)[C@@H](C)C(=O)C(C)(C)[C@@H](O)CC(=O)O1,25.4% (inactive),
Cc1cc(SCc2sc(-c3ccc(C(F)(F)F)c(F)c3)nc2C)ccc1OCC(=O)O,97.6% (inactive),
CC(C)(O)C=CC(=O)[C@](C)(O)[C@H]1[C@H](O)C[C@]2(C)[C@@H]3CC=C4[C@@H](C=C(O)C(=O)C4(C)C)[C@]3(C)C(=O)C[C@@]12C,,0.148 µM (active)
C#C[C@]1(O)C=C[C@@H]2[C@@H]3CCC4=CC(=O)CC[C@@H]4[C@H]3CC[C@@]21CC,91.1% (inactive),
CCOC(=O)Nc1ccc(NCc2ccc(F)cc2)cc1N,98.3% (inactive),
CCOP(=O)(OCC)C(C)NC(=O)N(CCCl)N=O (stereo not given),107% (inactive),
c1cc2c(cc1[C@H]1OC[C@H]3[C@H]1CO[C@H]3c1ccc3c(c1)OCO3)OCO2,103% (inactive),
CC(C)C[C@H](CN)CC(=O)O,106% (inactive),
COc1cc2cc(c1Cl)N(C)C(=O)C[C@H](OC(=O)C(C)C)[C@]1(C)O[C@H]1[C@H](C)[C@@H]1C[C@@](O)(NC(=O)O1)[C@H](OC)C=CC=C(C)C2,1.52% (inactive),
O=C1CCC[C@@H]2[C@H]3CCCN4CCC[C@@H](CN12)[C@@H]34,88% (inactive),
O=c1[nH]c2ccc(Cl)cc2c(N[C@@H]2CN3CCC2CC3)c1-c1nc2ccccc2[nH]1,,0.166 µM (active)
